This is a sample that favours compounds with a hit; in the whole collection about 2.2% have one here.
HIF activator: HIF pathway transcriptional activation | actives 0.32% (n = 300,000) | U2OS HRE-luciferase reporter, luminescence; normalized: DMSO 0%, desferrioxamine 100% | AID 1910 | activation, % at 7.5 µM (by protocol);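 active means mean activation of at least 10% of the iron chelator positive control signal, with at least half of replicates also reaching 10%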
VLA-4 inh: inhibition in a human VLA-4 binding assay. P13612. VLA-4 expressing cells, ligand binding flow cytometry. inhibition, % (about 7 µM as worked out from the volumes in the protocol). actives 0.2% (n = 330,000). AID 2557; in the data active means inhibition above about 50%
CHT PAM: allosterically activates the human high affinity choline transporter; Q9GZV3; CHT-expressing cells, membrane potential dye, choline EC20; stronger effect = higher value; LV-AA mutant CHT in HEK293 cells; B-score at 10 µM; actives 0.49% (n = 310,000);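 active means initial fluorescence not abnormally high and integrated response B-score, plate-corrected, over 3 SD above library mean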
Target sequence (Q9GZV3 whole entry, looked up): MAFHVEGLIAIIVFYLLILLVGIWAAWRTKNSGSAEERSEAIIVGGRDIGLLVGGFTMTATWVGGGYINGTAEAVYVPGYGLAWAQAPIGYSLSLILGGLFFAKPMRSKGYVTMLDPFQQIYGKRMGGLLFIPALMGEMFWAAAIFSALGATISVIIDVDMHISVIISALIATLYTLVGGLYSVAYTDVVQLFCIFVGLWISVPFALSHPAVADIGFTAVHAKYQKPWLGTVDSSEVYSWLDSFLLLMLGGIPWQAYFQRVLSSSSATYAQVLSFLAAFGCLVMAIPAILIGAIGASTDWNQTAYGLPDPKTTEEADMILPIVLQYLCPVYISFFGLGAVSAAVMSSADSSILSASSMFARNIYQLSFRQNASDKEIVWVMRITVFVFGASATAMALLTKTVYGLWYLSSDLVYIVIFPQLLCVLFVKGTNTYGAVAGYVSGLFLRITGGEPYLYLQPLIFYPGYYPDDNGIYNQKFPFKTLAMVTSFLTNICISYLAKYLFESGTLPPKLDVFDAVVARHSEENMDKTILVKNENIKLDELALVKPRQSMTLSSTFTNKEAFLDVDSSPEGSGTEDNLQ
AI-2 QS mod: modulates the Vibrio harveyi AI-2 quorum sensing system. actives 0.4% (n = 300,000). activity change, % at 7.5 µM. Vibrio harveyi JMH597 AI-2 luminescence/OD600 ratio, 9 h; stronger effect = lower value; strain lacks LuxN and CqsS sensors; 0 = neutral-control median. AID 2094; in the data active means activity change below about -75%, passing the limit was not always enough;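 further: luminescence divided by OD600 gain over 9 h not by final OD600 alone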
Platelet DG rel: platelet dense granule release activity; AID 1663; inhibition, %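 (compounds screened at 7.5 µM in platelet-rich plasma)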; human platelet-rich plasma, SFLLRN dense granule ATP release, luminescence; actives 0.22% (n = 300,000);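 active means mean replicate score, as percent of positive control, at or above 50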
CHT inh: inhibits the human high affinity choline transporter | Q9GZV3 | CHT-expressing cells, membrane potential dye, choline response; stronger effect = lower value | B-score at 10 µM | actives 0.86% (n = 310,000);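 active means B-score over 3 SD under the library average, and starting fluorescence ratio not unusually high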;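 further: choline stimulus applied at its EC90 after an EC20 pre-addition; B-score computed on integrated fluorescence ratio after choline addition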
JMH597 growth rt: retest: inhibitors of Vibrio harveyi JMH597 growth; shares compounds with AI-2 QS mod; OD600 absorbance, 9 h; lacks LuxN and CqsS sensors; growth inhibition, % at 7.5 µM; actives 1% (n = 750); AID 2726;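 active means every replicate shows growth inhibition above 50%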
BB721 lum counter: retest counter-screen: BB721 constitutive quorum sensing luminescence decrease; inhibition, % at 7.5 µM; Vibrio harveyi BB721 luminescence, 9 h; shares compounds with AI-2 QS mod; actives 95% (n = 750);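 active means inhibition above about 80% in every replicate, not just on average, limit read from the data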
BB721 growth rt: retest Vibrio harveyi BB721 growth inhibition | shares compounds with AI-2 QS mod | OD600 absorbance, 9 h | growth inhibition, % at 7.5 µM | actives 3% (n = 750) | AID 2728;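 active means every replicate shows growth inhibition above 50%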
AI-2 QS JMH597: Vibrio harveyi AI-2 signaling luminescence modulation – JMH597 strain, confirmation. shares compounds with AI-2 QS mod. Vibrio harveyi JMH597 AI-2 quorum sensing luminescence, 9 h; luxN and CqsS knockout, AI-2 only. inhibition, % at 7.5 µM. actives 97% (n = 750);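 active means every replicate shows more than 75% inhibition of signal versus neutral control wells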
VLA-4 mod pick: human VLA-4 allosteric modulation in cherry picked compounds | shares compounds with VLA-4 inh | U937 cells, HUTS-21 LIBS mAb binding, flow cytometry; LDV ligand present at threefold Kd | inhibition, % at 6.7 µM | actives 2% (n = 1,300); in the data active means inhibition above about 40%
CHT inh conf: confirmation of human choline transporter CHT inhibitors | shares compounds with CHT inh | CHT-expressing cells, choline membrane potential dye; LV-to-AA substituted CHT, HEK293 cells | CHT activity remaining % of control (stronger effect = lower value), % at 10 µM | actives 70% (n = 2,400);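 active means choline transporter activity left, mean of duplicates at 10 µM, below buffer-only control mean minus 3 SD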;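 further: depolarization triggered by choline at its EC90 following an EC20 pre-addition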
HEK293 CHT ctr: activity in parental HEK293 cells lacking CHT. shares compounds with CHT inh. membrane potential dye, choline response; active = decrease or increase beyond buffer ±3SD. membrane potential ratio readout (active if shifted either direction beyond buffer ±3SD; no single direction) at 10 µM. actives 4% (n = 2,400). AID 493222;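 further: parental cells lack the transporter so any hit is non-specific; ratio is peak minus trough fluorescence over baseline after EC90 choline challenge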
Each line names hits and unclear results; the compound was inactive in the other large screens (follow-up assays come after a bar, where shown).

O=C1CCN(CCCc2ccccc2)CCN1[C@H](CO)Cc1ccccc1	VLA-4 inh 54.5 | VLA-4 mod pick inactive
CC(=O)N(c1ccc(Cl)cc1)c1cn(C(C)=O)c2ccccc12	none
COc1cc(/C=C2/C(=O)NN(c3ccc(Cl)cc3)C2=O)cc(Br)c1O	none
CCCCn1c(N)c(N(CC(C)C)C(=O)c2ccc([N+](=O)[O-])o2)c(=O)[nH]c1=O	none (no result: HIF activator, CHT PAM, AI-2 QS mod, Platelet DG rel, CHT inh)
Nn1c(SCC(=O)Nc2nccs2)nnc1-c1ccccn1	none
COc1ccc(-c2csc(Nc3ncccc3C)n2)cc1	VLA-4 inh 92.2 | VLA-4 mod pick inactive
CCN1C(=O)[C@H]2[C@@H](c3ccc(-c4ccc(C(C)=O)cc4)cc3)N[C@@](Cc3ccccc3)(C(=O)OC)[C@H]2C1=O	none
C[C@@H](NC(=O)[C@@H]1Cc2ccccc2CN1)C(=O)NC1CCCCC1	VLA-4 inh 50.8 | VLA-4 mod pick inactive
COc1cc(C(=O)Nc2ccc3c(c2)ncn3C)cc(OC)c1OC	none
O=C(Nc1cccc(C(F)(F)F)c1)C1CCN(S(=O)(=O)c2cccnc2)CC1	AI-2 QS mod -83.1, CHT inh -5.37 | JMH597 growth rt inactive | BB721 lum counter 91.8 | BB721 growth rt inactive | AI-2 QS JMH597 94.0 | CHT inh conf 55.2% | HEK293 CHT ctr inactive
COc1cccc(CN2CC(C(=O)NCCC3=CCCCC3)CCC2=O)c1 (centres undefined)	none
O=C(N/C(=C/c1cccs1)c1nc2ccccc2[nH]1)c1ccccc1	none
COc1cccc(CNC(=O)Nc2cccs2)c1	VLA-4 inh 92.3 | VLA-4 mod pick inactive
O=C(/C=C\c1ccc(-c2cccc([N+](=O)[O-])c2)o1)N1CCOCC1	none
Cc1ccc(C)c(NC(=O)c2ccccc2O)c1	none
Cc1[nH]c(SCC(=O)c2c(N)n(C)c(=O)n(C)c2=O)nc1Cc1ccccc1	none (no result: HIF activator, CHT PAM, AI-2 QS mod, Platelet DG rel, CHT inh)
C=CCN(CC=C)C(=S)NC(=O)c1ccc(OC)cc1	VLA-4 inh 52 | VLA-4 mod pick inactive
O=C(NCCc1ccc(F)cc1)C1CCN(C(=O)Nc2ccccc2)CC1	VLA-4 inh 58.2 (no result: HIF activator, CHT PAM, AI-2 QS mod, Platelet DG rel, CHT inh) | VLA-4 mod pick inactive
O=C(CSCc1cccc(Br)c1)N=Nc1c(O)[nH]c2ccccc12	VLA-4 inh 57.0 | VLA-4 mod pick inactive
CCOc1ccc(CNC(=O)CCCC(=O)n2ncc3cc(C)ccc32)cc1	VLA-4 inh 59 | VLA-4 mod pick inactive
CCC(CC)NC(=O)Nc1ccc(F)c(Cl)c1	VLA-4 inh 64.1 | VLA-4 mod pick inactive
C=CCn1c(O)c(C2=c3ccccc3=NC2=O)c2ccccc21	VLA-4 inh 51 | VLA-4 mod pick inactive
Cc1ccc(C(=O)N2CCC(C)CC2)cc1NC1=NC2CS(=O)(=O)CC2S1 (centres undefined)	VLA-4 inh 67 | VLA-4 mod pick inactive
CC(=O)Nc1nc(COc2ccc3ccccc3c2)cs1	VLA-4 inh 56.2 | VLA-4 mod pick inactive

High-throughput results as filed in PubChem BioAssay.
